From PubChem BioAssay AID1619 (SRMLSC, 2009)
Screen size: about 220,000 compounds; about 830 (0.38%) were called active. The list is a sample of the results. Results with a measured potency or affinity are listed apart. Values without a mark were called inactive.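 Rule for the calls: active = compound inhibiting the enzyme by more than half at any dose during confirmatory dose-response retesting; inconclusive = strong single-dose inhibitors picked by rank but not retested; inactive = the rest.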

The molecules below were run against Leucine aminopeptidase (Plasmodium falciparum (isolate 3D7)) (UniProt Q8IL11) (assay: P. falciparum M17LAP inhibitors, primary screen, biochemical, fluorogenic H-Leu-NHMec substrate, 1536-well (AID 1619;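 note: plate controls were full reaction with DMSO carrier for no effect and no enzyme background for full effect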)). Conditions: recombinant M17LAP, H-Leu-NHMec fluorogenic kinetic assay; at 30 µM; active compounds read high.
Leucine aminopeptidase (Plasmodium falciparum (isolate 3D7)), sequence (Q8IL11 whole entry, looked up): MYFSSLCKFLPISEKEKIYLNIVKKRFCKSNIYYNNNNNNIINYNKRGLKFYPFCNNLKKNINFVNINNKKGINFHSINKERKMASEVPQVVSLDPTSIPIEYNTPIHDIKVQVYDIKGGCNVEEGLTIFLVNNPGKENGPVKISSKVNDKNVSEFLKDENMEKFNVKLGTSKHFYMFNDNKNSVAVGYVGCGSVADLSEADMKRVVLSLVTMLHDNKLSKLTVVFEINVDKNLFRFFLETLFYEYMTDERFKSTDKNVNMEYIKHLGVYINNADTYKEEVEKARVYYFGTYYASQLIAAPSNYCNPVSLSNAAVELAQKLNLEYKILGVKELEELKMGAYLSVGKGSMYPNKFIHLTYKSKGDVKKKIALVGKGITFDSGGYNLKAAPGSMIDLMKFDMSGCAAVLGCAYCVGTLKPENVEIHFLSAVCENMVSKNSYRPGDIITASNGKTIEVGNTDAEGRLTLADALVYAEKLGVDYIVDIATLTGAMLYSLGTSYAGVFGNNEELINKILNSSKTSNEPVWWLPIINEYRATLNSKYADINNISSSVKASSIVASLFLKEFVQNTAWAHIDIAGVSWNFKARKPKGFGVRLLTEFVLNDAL

SMILES	inhibition [%]
O=[N+]([O-])c1ccc(C[n+]2cccc3ccccc32)cc1	1.34
O=C(CN1CCCCC1CO)c1ccc(OC(F)F)cc1 (configuration not stated)	6.93
Cc1cc(NC(=O)CSc2ncnc3c2cnn3-c2cccc(Cl)c2)no1	1.8
CCn1cc(Br)c(C(=O)NC(C)c2ccccc2)n1 (configuration not stated)	-36.5
Cc1csc(NC(=O)C2CCN(S(=O)(=O)c3ccc4c(c3)oc(=O)n4C)CC2)n1	8.23
CC(C)(C)C(=O)N1N=C(c2cccc(NS(C)(=O)=O)c2)CC1c1cccs1 (configuration not stated)	29.7
O=C(CCNS(=O)(=O)c1cccs1)Nc1nccs1	-0.31
O=C(Nc1n[nH]c(C2CCCCC2)n1)C1CCCCC1	-5.77
Nc1n[nH]c(C2CCCCC2)n1	-1.74
Nn1c(SCc2ccccc2F)nnc1-c1ccncc1	1.35
CCOC(=O)c1sc(NC(=O)Cn2nnc3sc4c(c3c2=O)CCCC4)nc1C	-3.69
Cn1c(CNC(=O)c2ccco2)nnc1SCC(=O)Nc1cccc(Br)c1	7.38
C=CCn1c(CNC(=O)c2ccco2)nnc1SCC(=O)Nc1cccc(F)c1	14.5
CCCn1cnc2c(=S)nc(N)[nH]c21	16.6
c1ccc(-c2nnc(N3CCOCC3)nc2-c2ccccc2)cc1	5.71
CC(C)c1ccc(-c2nc(N3CCCC3)nc3n[nH]c(N)c23)cc1	27.7
COc1ccc(-c2cc(C(F)(F)F)nc(N3CCOCC3)n2)cc1	4.95
CC(C)c1ccc(-c2nc(N3CCCCCC3)nc3n[nH]c(N)c23)cc1	35.4
COc1ccc(N2CCN(c3nc(Cl)nc(N4CCOCC4)n3)CC2)cc1	11.3
Nc1nc(N2CCOCC2)nc2ccccc12	-12
COCCNC(=S)NNc1ccccc1[N+](=O)[O-]	0.4
CC(C)=NOc1nc(N2CCOCC2)nc(N2CCOCC2)n1	-6.17
CCOC(=O)Cn1nnnc1CN(Cc1ccccc1)Cc1cc2cc(CC)ccc2[nH]c1=O	-7.17
CCOC(=O)c1sc(NC(=O)CC)c(C#N)c1C	-11.2
O=C(CN1C(=O)CCC1=O)Nc1ccc(Cc2ccc(NC(=O)CN3C(=O)CCC3=O)cc2)cc1	1.75

SMILES	inhibition [%]
O=C(Cn1cnc2cc([N+](=O)[O-])ccc2c1=O)Nc1ccc2c(c1)CCC2	25.1
COC(=O)c1ccc(C)c(NC(=O)Cn2cnc3ccccc3c2=O)c1	54.1
COc1ccc(NC(=O)Cn2cnc3ccccc3c2=O)cc1OC	14.4
N#Cc1c(NC(=O)CSc2ccccn2)oc(-c2ccccc2)c1-c1ccccc1	3.85
Cc1ccc(NC(=O)Cn2nnc3ccccc3c2=O)cc1	-0.57
O=C(Cn1cnc2ccccc2c1=O)Nc1ccc2c(c1)OCCO2	5.1
N#Cc1c(NC(=O)CCn2cnc3ccccc3c2=O)oc(-c2ccccc2)c1-c1ccccc1	-1.46
Cc1ccc(NC(=O)Cn2nnc3ccccc3c2=O)cc1C	-2.19
COC(=O)c1ccc(NC(c2ccc(Cl)cc2)P(=O)(OC)OC)cc1 (configuration not stated)	4.43
CS(=O)(=O)N(CC(=O)Nc1ccc(S(=O)(=O)N2CCCC2)cc1)c1ccccc1	1.45
Cn1c(SCC(=O)C(C)(C)C)nnc1-c1ccc(F)cc1	0.55
CN(O)/C=C/C(=O)c1ccc(Br)cc1	-3.22
C[C@@H]1C[C@H](O)c2cc(Cl)ccc2N1	5.04
CCOC(=O)C1(CCCc2ccccc2)CCN(C(=O)CCc2cnccn2)CC1	-4.8
COc1ccc(-c2cc(=O)oc3cc(OCC(C)=O)ccc23)cc1	10.9
CC(Oc1ccc2c(-c3ccccc3)cc(=O)oc2c1)C(=O)O (configuration not stated)	36.3
N#C/C(=C\c1cn[nH]c1-c1ccccc1Br)C(=O)O	4.87
CCCc1cc(=O)n2[nH]c(NCc3ccccc3Cl)nc2n1	23
Cc1cccc(N(C(=O)c2csnn2)C(C(=O)NC(C)(C)C)c2cccs2)c1 (configuration not stated)	9.85
CCc1nc(N2CCN(C(C)=O)CC2)c(C#N)c2c1COC(C)(C)C2	-49.5
O=C(c1cnn(C(=O)c2ccc(O)cc2)c1)c1ccccc1O	-4.26
O=C(c1cnn(-c2ccccc2)c1)c1ccccc1O	-6.3
CCCc1nnc(SCc2ccc(OC)cc2)n1N	9.43
COc1ccc(-c2nc(-c3cccc(C(F)(F)F)c3)no2)cc1OC	-5.65
Cc1cccc(NC(=O)COc2ccc(/C=C\c3[nH]c(=O)[nH]c(=O)c3[N+](=O)[O-])cc2)c1	23.7

SMILES	inhibition [%]
CNC(=O)CSc1nc(-c2ccccc2)c(-c2ccccc2)o1	3.38
NC(=O)CSc1nc(-c2ccccc2)c(-c2ccccc2)o1	-9.73
CC(C)C(=O)Nc1ccc(NC(=O)c2ccccn2)cn1	7.94
CNC(=O)c1sccc1S(=O)(=O)Cc1c(Cl)cccc1Cl	0.44
COC(=O)c1cc(C)sc1NC(=O)C1C2C=CC(CC2)C1C(=O)O (configuration not stated)	47
CCOC(=O)c1sc(NC(=O)C2C3C=CC(C3)C2C(=O)O)nc1C (configuration not stated)	3.83
CCOC(=O)c1c(NC(=O)C2C3C=CC(CC3)C2C(=O)O)sc(C)c1C (configuration not stated)	46.5
CCOC(=O)c1c(NC(=O)C2CC2)sc(C)c1CC	-1.68
CCOCCCn1c(=O)c(NC(=O)c2ccc(OCC)cc2)c2n(c1=S)CCCCC2	10.1
O=C(NCC1CCCO1)C1C2C=CC3(CN(Cc4cccs4)C(=O)C13)O2 (configuration not stated)	15.4
O=C(NC1CCCC1)C1C2C=CC3(CN(Cc4cccs4)C(=O)C13)O2 (configuration not stated)	-3.35
Cc1ccc(S(=O)(=O)N(C)CCCC(=O)NC(C)(C)C)cc1	-1.26
O=C1CN(S(=O)(=O)c2ccc(Cl)cc2)CC(=O)N1CCc1ccccc1	-1.31
CCOc1ccc(C2=Nn3c(nnc3-c3ccccc3OC)SC2)cc1	8.39
COc1ccc(C2=Nn3c(nnc3-c3ccccc3OC)SC2)cc1OC	26.3
CC(=O)Nc1nc(CCN2C(=O)c3ccccc3C2=O)cs1	0.9
Cc1cccc2cc(C(c3nnnn3CC3CCCO3)N3CCCc4ccccc43)c(=O)[nH]c12 (configuration not stated)	10.5
CC(C)c1ccc(O)c(NC(=O)c2cccnc2)c1	7.21
CN1C2CCC1/C(=C\c1ccccc1)C(=O)/C2=C\c1ccccc1	5.66
CN1C2CCC1/C(=C\c1ccccc1Cl)C(=O)/C2=C\c1ccccc1Cl	3.79
O=c1[nH]cnc2scc(-c3cccs3)c12	-7.24
COc1ccc(Cl)cc1S(=O)(=O)n1nnc2ccccc21	49
COc1ccc(OC)c(S(=O)(=O)n2nnc3ccccc32)c1	56.9
O=S(=O)(Nc1cccc(-c2ccc3nncn3n2)c1)c1ccc(Cl)s1	26.4
CN(C)c1cccc(-c2nnc(SCCCC#N)o2)c1	-3.34

SMILES	inhibition [%]
CCOC(=O)Cc1csc(NC(=O)NC2(C(F)(F)F)Oc3ccccc3O2)n1	6.11
CCOC(=O)Cc1csc(NC(=O)NC2(C(F)(F)F)Oc3ccc(Cl)cc3O2)n1 (configuration not stated)	52.5
C=CCn1c(COC)nnc1SCC(=O)c1ccc(F)cc1	-1.58
Cc1ccc(C(=O)NN2C(=O)CSC2=S)cc1	33.1
CC(C)(C)c1ccc(C(=O)NN2C(=O)CSC2=S)cc1	5.92
COc1ccccc1CNC(=O)CN1C(=O)C(C)N(c2ccc(C)cc2)C1=O (configuration not stated)	-0.45
Cc1c(Nc2nc3ccccc3nc2NS(=O)(=O)c2cccs2)c(=O)n(-c2ccccc2)n1C	35.4
Cc1c(NS(=O)(=O)c2ccccc2)c(=O)n(-c2ccccc2)n1C	-14.2
O=S(=O)(Nc1nc2ccccc2nc1NCC1CCCO1)c1cccc(Cl)c1 (configuration not stated)	12.2
Cc1c(Nc2nc3ccccc3nc2N2CCN(c3ccccc3)CC2)c(=O)n(-c2ccccc2)n1C	9.74
Cc1ccc(Nc2nc3ccccc3nc2Nc2c(C)n(C)n(-c3ccccc3)c2=O)cc1	-3.59
O=S(=O)(Nc1nc2ccccc2nc1NCCO)c1cccc(Cl)c1	45
Cc1ccc(N(Cc2cc3ccccc3[nH]c2=O)S(=O)(=O)c2ccccc2)cc1	9.01
CCN(CC)C(=O)CSc1nnc(-c2ccc(S(=O)(=O)N3CCCC3)cc2)o1	-8.97
CCOC(=O)C1=NNC2C(=O)N(Cc3ccccc3)C(=O)C12 (configuration not stated)	5.31
COC(=O)C1=C(C)N(c2ccc(OC)cc2)C(C)=C(C(=O)OC)C1c1ccc(OC)cc1	-14.2
Cc1nc2ccccc2c2c1C(=O)NC2=O	-0.48
CCOC(=O)C1CCN(c2cc(=O)n(C3CCCCC3)c(=O)[nH]2)CC1	7.51
CS(=O)(=O)N(CC(=O)Nc1ccc(S(=O)(=O)N2CCOCC2)cc1)c1ccccc1Cl	12.3
COc1ccccc1Cn1[nH]nnc1=S	5.05
COc1ccc([C@H]2[C@H](C(=O)OC(C)(C)C)N3N=Cc4ccccc4C3C23C(=O)c2ccccc2C3=O)c(OC)c1 (some centres not stated)	34.9
COc1ccc([C@H]2[C@H](C(=O)OC(C)(C)C)N3N=Cc4ccccc4C3C23C(=O)c2ccccc2C3=O)cc1OC (some centres not stated)	21.8
